Measured values reported in PubChem BioAssay (Tox21).
Records with an inconclusive call do not appear. The source made the active and inactive calls. Unless noted, calls follow the shape of the full dose curve.

Experiment: qHTS assay to identify small molecule agonists of the hypoxia (HIF-1) signaling pathway - cell viability counter screen (AID 1224844); also: nearly all actives have a fitted effect of over 50% in size
Conditions: HRE-bla ME-180 viability, CellTiter-Glo luminescence, 17 h; series mostly up to 76.8 µM; activity change, negative = cytotoxicity: at the top concentration
Method in brief: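 Cells (HRE-bla ME-180, 2,000 per well) sat 5 hrs at 37C, got compound for 17 hrs, were read for CCF4-AM FRET, and were finally lysed with CellTiter-Glo for a 30 min room-temperature luminescence read.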
% is scaled to controls: 0 for no effect and ±100 for the full control effect.

SMILES | activity change, negative = cytotoxicity | Potency
Cn1cc(S(C)=O)c(=O)c2ccc(F)cc21 (stereo not given) | 3.59% [at 35.3 µM] (inactive) | 
C=CCOCC(CC)(CO)COCC=C | 6.5% (inactive) | 
CC(=O)Nc1ccc(S(N)(=O)=O)cc1 | -1.2% (inactive) | 
CCCCCCCCS(=O)(=O)Cl | 4.67% (inactive) | 
C=C[Si](OC(=C)C)(OC(=C)C)OC(=C)C | 0.288% (inactive) | 
CN1CCCC1 | 1.16% (inactive) | 
O=c1cc(CO)occ1O | -0.105% [at 35.3 µM] (inactive) | 
CC(=O)CC(C)C | 4.83% (inactive) | 
CO[Si](CCCOCC1CO1)(OC)OC (stereo not given) |  | inactive
CCN(CC)CCNC(=O)c1cc(S(C)(=O)=O)ccc1OC | -0.586% [at 35.3 µM] (inactive) | 
N=C(N)c1ccccc1 | 1.93% (inactive) | 
O=c1cc(-c2ccccc2)oc2ccccc12 | 5.4% (inactive) | 
COc1ccc2c(c1)CCCC2=O | 12% [at 35.3 µM] (inactive) | 
NC(CSCC(=O)O)C(=O)O (stereo not given) | 7.91% [at 35.3 µM] (inactive) | 
O=C1CCCCCCCCCCCN1 |  | inactive
COc1ccc(CCN(C)CCCC(C#N)(c2cc(OC)c(OC)c(OC)c2)C(C)C)cc1OC (stereo not given) | 4.19% [at 35.3 µM] (inactive) | 
Cc1cnc(NS(=O)(=O)c2ccc(N)cc2)nc1 | -2.01% [at 35.3 µM] (inactive) | 
C/C=C(\C)C#N | -0.469% (inactive) | 
COC(=O)CCSCCC(=O)OC | 3.76% (inactive) | 
COc1ccccc1OCC(O)CN1CCN(CC(=O)Nc2c(C)cccc2C)CC1 (stereo not given) | -1.43% [at 35.3 µM] (inactive) | 
CN(C)CCCSc1ccccc1NC(=O)/C=C/c1ccccc1 | -5.68% [at 35.3 µM] (inactive) | 
CC(=O)OCC(=O)[C@@]1(O)CC[C@H]2[C@@H]3CCC4=CC(=O)CC[C@]4(C)[C@H]3C(=O)C[C@@]21C | 11% [at 35.3 µM] (inactive) | 
N=C(N)c1ccc(OCCCOc2ccc(C(=N)N)cc2)cc1 | 0.107% [at 35.3 µM] (inactive) | 
CCC=O | 3.43% (inactive) | 
Nc1nc2c(ncn2COC(CO)CO)c(=O)[nH]1 | -0.0948% [at 35.3 µM] (inactive) | 
CCN(CC)CCOCCOC(=O)C1(c2ccccc2)CCCC1 | -19.6% [at 35.3 µM] (inactive) | 
C[C@H]1C[C@@H](O)CC(C)(C)C1 | -13.8% (inactive) | 
CC/C=C\CCOC(C)=O | 0.442% (inactive) | 

Experiment: qHTS assay to identify small molecule agonists of H2AX (AID 1224845; active = well fitted activation curve with a large enough effect in the signal ratio in the repeat runs, not every such curve was filed as active; the % refers to the signal ratio)
Conditions: CHO-K1 phospho-H2AX Ser139 HTRF, 3 h; series mostly up to 70.9 µM; activation (H2AX phosphorylation): at the top concentration
Method in brief: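 Wild-type CHO-K1 cells, plated overnight, exposed 3hr at 37C to 15 concentrations (0.76% DMSO final). Lysed, then HTRF anti-pH2AX (S139) cryptate and anti-H2AX-d2 antibodies, 24 hr room temperature; 665/620 nm emission read.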

SMILES | activation (H2AX phosphorylation) | outcome
O=C(O)CNC(=O)c1ccc([N+](=O)[O-])cc1 | -0.398% [at 154 µM] (inactive) | 
Cn1cc(S(C)=O)c(=O)c2ccc(F)cc21 (stereo not given) | -0.727% (inactive) | 
C=CCOCC(CC)(CO)COCC=C | 1.05% [at 154 µM] (inactive) | 
CC(=O)Nc1ccc(S(N)(=O)=O)cc1 | -0.582% [at 154 µM] (inactive) | 
C=C1CC[C@H]2C[C@@H]1C2(C)C | -4.07% [at 154 µM] (inactive) | 
CCCCCCCCS(=O)(=O)Cl | 0.131% [at 154 µM] (inactive) | 
C=C[Si](OC(=C)C)(OC(=C)C)OC(=C)C | -0.858% [at 154 µM] (inactive) | 
O=C1NC(=O)[C@@]2(CCOc3ccc(F)cc32)N1 | -1.21% (inactive) | 
CC/C=C\CC/C=C/CO | -2.25% [at 154 µM] (inactive) | 
CN1CCCC1 | 0.195% [at 154 µM] (inactive) | 
O=c1cc(CO)occ1O | 2.55% (inactive) | 
CC(=O)CC(C)C | -0.178% [at 154 µM] (inactive) | 
CO[Si](CCCOCC1CO1)(OC)OC (stereo not given) |  | inactive
CCN(CC)CCNC(=O)c1cc(S(C)(=O)=O)ccc1OC | -1.66% (inactive) | 
N=C(N)c1ccccc1 | -1.14% [at 154 µM] (inactive) | 
COc1ccc2c(c1)CCCC2=O | -4.44% (inactive) | 
NC(=O)c1cn(Cc2c(F)cccc2F)nn1 | 0% (inactive) | 
